Cycloheximide cs = counter-screen for Shiga toxin inhibitors: cycloheximide protein synthesis inhibition | cell reporter, cycloheximide protein synthesis inhibition counterscreen | max response, % | hit rate 12% among 300,000; in the data active = max response mostly above about 13%, no sharp cut-off; inactive = mostly below about 14%; also: read at 38.3 µM for the half of the compounds with a filed dose; 0% is about no effect
Shiga toxin inh = blocks Shiga toxin action in Vero cells; inhibition, % at 38.7 µM; hit rate 9.2% among 290,000; Vero cells, Shiga toxin protein synthesis inhibition reporter; in the data active = inhibition mostly above about 28%, no sharp cut-off; inactive = mostly below about 43%; also: 0% is about no effect
FMDV inh = blocks foot and mouth disease virus. FMDV antiviral cell-based qHTS. Potency, µM (top dose mostly 57.9 µM), for the others: at the highest dose activity change, negative = inhibition, usual class: inhibitors. hit rate 1.2% among 410,000. AID 1159524; calls by dose curve; tested in HEK293T cells; also: read-out not given here; potency is read from the fitted curve at half-maximal effect; % is scaled to controls: 0 for no effect and ±100 for the full control effect; nearly all actives have a fitted effect of over 45% in size
Sm TGR inh = S. mansoni TGR enzyme inhibition | hit rate 3% among 360,000 | AID 485364 | purified TGR, DTNB reduction, TNB absorbance 405 nm | Potency, µM (titrated, usually from 114 µM), for the others: at the highest dose activity change, negative = inhibition, actives largely listed as inhibitors | Q962Y6; active = well fitted inhibition curve with a large enough effect; inconclusive = small, poorly fitted or top-dose-only effect; inactive = no such curve, though single readings can be large or run the other way; also: potency is read from the fitted curve at half-maximal effect; % is scaled to controls: 0 for no effect and ±100 for the full control effect; nearly all actives have a fitted effect of over 60% in size
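Kinetic colorimetric format: TGR-catalysed, NADPH-driven DTNB reduction monitored via TNB absorbance. Enzyme dispensed at 20 nM; compound exposure 15 min at room temperature before reaction start.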
Starred values were filed as active, the others as inactive; ? = inconclusive; · = no result given; [ ] = remark or other dose. Shown are actives, neighbours in structure and some others; about 12% of the full set was active somewhere.

SMILES	Cycloheximide cs	Shiga toxin inh	FMDV inh	Sm TGR inh
Oc1ccc(-c2csc(-c3cccnc3)n2)cc1O	54.3*	61.1*	25.9%	?
O=c1c2c3nc4ccccc4nc3n(Cc3ccccc3)c2ncn1Cc1ccco1	7.1	5.4	?	8.91µM*
O=C(O)/C=C/c1nc(-c2ccccc2)n2ccccc12	71.2*	79.0*	-27.4%	2.51µM*
CCOc1ccc(OCc2cccc(C(=O)N3CCCC3)c2)cc1	87.4*	138.7*	·	14.2%
O=C(Nc1cnc2ccccc2c1)c1cccnc1	22.8*	63.5	5.9%	-6.6%
COc1ccccc1-c1nc2c(c(SCc3cc(C)ccc3C)n1)Cc1c(CO)cnc(C)c1O2	·	·	-28.8%	0.1%
Nc1ccc2nc(-c3ccccc3)[nH]c2c1	35.6*	126.4*	31.0%	1.5%
Cc1ccc(OCC(=O)Nc2ccncc2)cc1C	·	·	-11.0%	·
Brc1ccc2nc(CSc3ncn[nH]3)cn2c1	16.4*	84.2*	42.2%	4.6%
Oc1oc(-c2ccccc2)nc1/C=N/c1ccccn1	-2.2	9.5	37.0%	-23.9%
Clc1ccccc1CNc1ncnc2c1c(-c1ccccc1)cn2-c1ccccc1	·	·	-16.7%	10.8%
CN(C)/C=C1/Sc2ccccc2C1=O	31.9*	34.1	47.0%	6.9%
COC(=O)c1ccc(OCC2c3cc(OC)c(OC)cc3CCN2C(=O)C(C)C)cc1 (stereo not given)	·	·	?	34.1%
Cc1ccc(S(=O)(=O)c2nnn3c2nc(NCc2ccc4c(c2)OCO4)c2sccc23)cc1	·	·	-4.8%	9.2%
O=c1cc(CSc2nnc3ccccn23)c2c(ccc3ccccc32)o1	1.5	21.7	-14.0%	44.7µM*
CCc1ccc(/C=C2/SC(=S)N(CCC(=O)NCCCN3CCOCC3)C2=O)cc1	48.2*	90.6*	7.2%	7.3%
O=C(O)c1cc(N/N=C/C=C/c2ccccc2)ccc1Cl	39.7*	171.9*	-14.0%	34.4%
Cn1c2ccccc2c2ncn(CCC3=CCCCC3)c(=O)c21	16.6*	26.8	0.0%	2.0%
Nc1c(C(=O)NCc2ccco2)c2nc3ccccc3nc2n1Cc1ccc(F)cc1	4.8	6.8	0.0%	11.2µM*
CCOC(=O)c1c(Nc2ccc(OCC)cc2)nnc(-c2ccccc2)c1-c1ccccc1	·	·	0.0%	0.7%
Cc1ccc(Cl)cc1N1CCN(C(=O)c2cc3c(=O)[nH]c4ccccc4c3n2C)CC1	-2.4	14.2	7.94µM*	5.8%
CC(C)c1ccc(S(=O)(=O)Nc2cc3c(cc2NCc2ccccc2)n(C)c(=O)n3C)cc1	·	·	-10.9%	-0.8%
O=C(O)c1cc(NN=C2CCN(Cc3ccccc3)CC2)ccc1Cl	0.8	11.6	47.7%	?
Cc1cc(-c2nnc(CCC(=O)N(C)Cc3cccc4ccccc34)o2)no1	19.6*	62.6*	23.1%	12.8%
CCOC(=O)c1cc(-c2ccccc2)sc1NC(=O)C(C)Sc1nnnn1C (stereo not given)	-2.7	-5.3	0.0%	2.5%
SMILES	Cycloheximide cs	Shiga toxin inh	FMDV inh	Sm TGR inh
Cc1ccccc1C(=O)NC(=S)NCc1ccccc1	0.9	·	5.8%	22.4µM*
C[N+]1(C)[C@@H]2CC[C@H]1CC(OC(=O)C(c1ccccc1)c1ccccc1)C2 (stereo not given in full)	-1.1	19.3	-1.4%	3.7%
NS(=O)(=O)OCCCCCc1ccccc1	14.3*	19.2	-0.1%	-23.1%
O=C(Nc1cccc(-c2csc(Nc3ccccc3)n2)c1)c1cc([N+](=O)[O-])cc(C(F)(F)F)c1	17.7*	27.1*	-2.8%	6.1%
CCCn1c(-c2cccs2)nc2nc3ccccc3nc21	11.1	26.8	-15.1%	4.3%
CCc1ccc(C(=O)/C=C/c2ccc([N+](=O)[O-])o2)cc1	12.6*	18.1	35.5µM*	3.16µM*
c1ccc2sc(N3CCOCC3)nc2c1	44.2*	53.2	61.5%	-2.0%
CCOC(=O)c1oc2ccc(CNC(C)(C)C)c(Cl)c2c1C	16.0*	27.3*	·	-2.9%
Cc1nc2ccc([N+](=O)[O-])cc2[nH]1	8.6	-1.9	-16.2%	14.6%
O=C(NCCn1cc(SCc2ccc(Cl)cc2)c2ccccc21)c1cccs1	·	·	-6.7%	4.1%
CN(C)c1ccc(-c2nccc(NCCN3CCOCC3)n2)cc1	·	·	4.6%	·
CCN(CC)S(=O)(=O)c1ccc2nc(NC(=O)c3cncc(Br)c3)sc2c1	·	·	0.0%	-4.2%
COc1ccc(CCn2c(N)c(C(=O)NCc3ccco3)c3nc4ccccc4nc32)cc1	-1.2	-3.8	-26.7%	0.0%
COc1ccc(NC(=O)C2CCC(CNS(=O)(=O)c3csc(C(N)=O)c3)CC2)cc1 (stereo not given)	·	·	13.9%	-7.7%
Cc1ccc(-n2c(SCc3nc(-c4ccccc4C)no3)nnc2-c2ccncc2)cc1C	·	·	0.0%	9.1%
COc1ccc(-n2c(N)c(C(=O)NCc3ccco3)c3nc4ccccc4nc32)c(OC)c1	-1.7	-3.0	?	25.1µM*
Cc1cc(C)cc(NC(=O)C(=O)NC(C)c2ccccc2)c1 (stereo not given)	·	·	-2.7%	6.9%
O=C(Nc1nc2ccccc2[nH]1)c1ccc(Br)o1	47.2*	83.5*	3.0%	-7.8%
COC(=O)c1ccc(NC(=O)N2CCN(c3nnc(C)c4c(C)n(-c5ccccc5)nc34)CC2)cc1	·	·	-27.8%	0.3%
Cc1c(C(=O)OC2CCC(C)CC2)[nH]c2c1C(=O)CCC2 (stereo not given)	43.3*	76.1*	21.5%	4.0%
Cc1cccn2cc(CCNS(=O)(=O)c3cccs3)nc12	20.7*	53.2	25.1%	4.0%
Cc1ccccc1C(=O)NC(=S)NCc1cccnc1	-1.2	0.7	-18.1%	-24.9%
CC(=O)N(\C=C/C=C/C=C1\Sc2ccccc2C1=O)c1ccccc1	59.2*	114.9*	-10.5%	15.8µM*
CO/N=C(\C(=O)N[C@@H]1C(=O)N2C(C(=O)O)=C(CSc3nc(=O)c(O)nn3C)CS[C@H]12)c1csc(N)n1	·	·	-18.4%	·
Cc1ccc(NC(=O)CSc2nccn2-c2ccccc2)cc1	·	·	33.4%	2.3%
SMILES	Cycloheximide cs	Shiga toxin inh	FMDV inh	Sm TGR inh
COc1ccc2o/c(=N\O)c(C(=O)Nc3ccccc3OC)cc2c1	6.9	27.3	3.3%	-9.7%
CCOc1cc(/C=N/Nc2cccc(C(=O)O)c2)ccc1OCC(=O)N1CCCCC1	69.8*	125.9*	-4.1%	-1.7%
CCn1c2c(c(=O)n3ncc(C(=O)N4CCN(c5ccc(C(C)=O)cc5)CC4)c13)CN(Cc1ccc(OC)cc1)CC2	·	·	20µM*	-3.8%
CCc1noc(-c2ccc(N3CCC(C)CC3)c([N+](=O)[O-])c2)n1	·	·	18.7%	-10.9%
Cc1ccc(-c2nc(C=Nc3ccc(O)cc3)c(O)o2)cc1	43.9*	124.9*	10.3%	-21.8%
C/C(CC1CC(COCC(C)C)OC1=O)=N\Nc1nc(-c2ccccc2)cs1 (stereo not given)	8.4	18.9	25.0%	56.2µM*
CC(C)(C)c1nc2ccc([N+](=O)[O-])cc2[nH]1	-4.5	20.2	-18.2%	0.5%
Cc1cccc(C(=O)N2CCCCCC2)c1	-1.3	-7.0	14.9%	-7.9%
Cc1cccc(-c2noc(CNS(=O)(=O)c3ccccc3)n2)c1	18.0*	9.8	-7.7%	0.7%
Nc1ccc2nc(-c3cccs3)[nH]c2c1	19.5*	52.4*	·	-7.3%
COC(=O)c1ccc(COc2ccc(/C=N/Nc3nc(C)cc(=O)[nH]3)cc2)cc1	9.1	45.1*	12.3%	-0.1%
O=S(=O)(NCCc1csc2nc(-c3ccc(F)cc3)nn12)c1ccc(Oc2ccccc2)cc1	·	·	-19.9%	8.9%

Screening results from PubChem BioAssay.
